Screen size: about 360,000 compounds; about 3,700 (1%) were called active. Inconclusive results (about 2%) are left out. The sample holds actives, similar compounds and a random draw of the others, so the mix is not that of the screen.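 How the source made its calls: active means normalized GFP-positive differentiation at or above the plate's own cutoff, the solvent-only control mean plus 3 SD; inconclusive means no clear call, values can overlap the other calls; inactive means the rest.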

This test is described as follows: induction of myeloid progenitor differentiation, primary screen, cell-based, flow cytometry, MLPCN library (AID 624256).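 On GFP+ MAC1+ double positive: cells exposed to compound for four days before flow analysis.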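 On normalized GFP-positive differentiation: cells exposed to compound for four days before flow analysis; 0% = DMSO wells and 100% = fulvestrant positive control at 5 µM.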 Conditions: ER-HoxA9 myeloid progenitors, lysozyme-GFP differentiation, at 10 µM; GFP+ MAC1+ double positive: measured here: differentiation confirmed by MAC1 staining, stronger effect = higher value; normalized GFP-positive differentiation: stronger effect = higher value. A general note: In flow cytometry, cells or beads pass a laser one at a time.
Take `CCOC(=O)C1=CCC2C(=O)N(Cc3ccccc3)C(=O)C12` (configuration not stated): the GFP+ MAC1+ double positive is 1.7% and the result was inactive.

As to `CCCCc1nc2ccc(F)cc2cc1C`, the GFP+ MAC1+ double positive is 0.5% and the result was inactive.

Regarding `S=c1[nH]nc(-c2cccs2)n1/N=C/c1cn(-c2ccccc2)nc1-c1ccc(Cl)cc1`, the GFP+ MAC1+ double positive turned out to be 0.1% and the molecule was called inactive.

Take `O[C@H]1C[C@H](c2ccc(Cl)cc2)N(Cc2cccs2)C[C@@H]1n1cc(C2CC2)nn1`: the GFP+ MAC1+ double positive is 3.6% and the normalized GFP-positive differentiation was 19.2% (active).

For the molecule `CN1C[C@@H](CO)O[C@@H](n2cnc3c(N4CCN(CCO)CC4)ncnc32)C1`, the GFP+ MAC1+ double positive turned out to be 1.5% and the call was inactive.

Regarding `Cc1cc(Br)cn2c(Cc3ccsc3)c(-c3ccc(C#N)cc3)nc12`, the GFP+ MAC1+ double positive is 2% and the result was inactive.

In the case of `CCCN(CCC)c1nc2c(C)cccn2c(=O)c1/C=C1/SC(=S)N(Cc2ccco2)C1=O`, the GFP+ MAC1+ double positive worked out at 9.4% and the normalized GFP-positive differentiation is 389% (active).

Take `COc1ccc(NC(=O)N(C)C[C@H]2Oc3ccc(NC(=O)C4CC4)cc3C(=O)N([C@H](C)CO)C[C@@H]2C)cc1`: the GFP+ MAC1+ double positive came out at 1.6% and the normalized GFP-positive differentiation is 10.4% (active).

`Cc1cc(C)n2c(Nc3c(C)cccc3C)c(CCc3ccccc3)nc2n1`: the GFP+ MAC1+ double positive came out at 0.8% and the molecule was called inactive.

Consider `O=C1NC[C@H](CCCCN2CCN(CCc3ccccc3)C(=O)C2=O)N(CC2CCCCC2)C1=O`, for which the GFP+ MAC1+ double positive is 0.5% and the call was inactive.

Take `O=C(N/N=C/c1ccccc1O)C1CCCC1`: the GFP+ MAC1+ double positive worked out at 0.3% and the molecule was called inactive.

In the case of `CC1(C(=O)NS(=O)(=O)c2cccc(F)c2)CCN1C(=O)Cc1ccc(Cl)cc1Cl` (configuration not stated), the GFP+ MAC1+ double positive came out at 0.9% and the outcome was inactive.

On to `Cc1nccn1-c1ccc(NC(=O)[C@H]2O[C@@H](n3ccc(=O)[nH]c3=O)[C@H](O)[C@@H]2O)cc1`, for which the GFP+ MAC1+ double positive was 1.7% and the call was inactive.

Turning to `CN(CC(=O)Nc1cccc(F)c1)C(=O)CC1CCCC1`, the GFP+ MAC1+ double positive stood at 0.8% and the molecule was called inactive.

`CC(C)(C)CC(=O)Nc1nc(C(N)Cc2ccc(C(F)(F)F)cc2)cs1` (configuration not stated): the GFP+ MAC1+ double positive came to 0.2% and the molecule was called inactive.

`O=C(Nc1cccc(NC(=O)c2ccccc2[N+](=O)[O-])c1)c1ccccc1Cl`: the GFP+ MAC1+ double positive was found to be 0.4% and the call was inactive.

Regarding `O=C(Nc1ccccc1C(=O)N1CCCCCC1)c1ccccc1Cl`, the GFP+ MAC1+ double positive amounted to 0.1% and the molecule was classed as inactive.

As to `CCSc1nc(-c2ccc(OC)cc2)cc(-c2ccc(OC)cc2)c1C#N`, the GFP+ MAC1+ double positive is 7.7% and the result was inactive.

Turning to `COc1cccc(/C=C2\SC(=S)N(CCCC(=O)N3CCOCC3)C2=O)c1`, the GFP+ MAC1+ double positive came out at 2.7% and the normalized GFP-positive differentiation was 19% (active).

Regarding `CCOc1ccc(CCN2C(=O)C(=O)N([C@@H](CC(C)C)CN3CCC[C@H]3CN3C(=O)C(=O)NC[C@@H]3Cc3ccccc3)C[C@@H]2CC(C)C)cc1`, the GFP+ MAC1+ double positive came out at 1.6% and the result was inactive.

With `CSc1ncccc1C(=O)Nc1ccc2c(c1)OCO2`, the GFP+ MAC1+ double positive is 1% and the molecule was called inactive.

For the molecule `COc1ccc(CCNC(=O)/C(C#N)=C2\N=C(NC(=O)c3cccs3)c3ccccc32)cc1`, the GFP+ MAC1+ double positive was determined as 0.9% and the normalized GFP-positive differentiation was 28.9% (active).

For `CCN(CC)C(=O)CSC(Nc1cccc(F)c1)=C(C#N)C#N`, the GFP+ MAC1+ double positive was determined as 2.2% and the normalized GFP-positive differentiation was 143% (active).

As to `Cc1nc2c(OCc3cccc(Cl)c3)cccn2c1N(C)CC1CC1`, the GFP+ MAC1+ double positive is 0.4% and the call was inactive.

With `CCOC(=O)C1=CCC(c2ccc(F)cc2)N(S(=O)(=O)c2ccc(C)cc2)C1` (configuration not stated), the GFP+ MAC1+ double positive is 0.9% and the result was inactive.

Regarding `COc1cc(OC)cc(C(=O)NCCCn2ccnc2)c1`, the GFP+ MAC1+ double positive is 0.7% and the call was inactive.

As for `O=C(O)Cc1ccc(NCc2ccccc2Cl)cc1`, the GFP+ MAC1+ double positive was 0.6% and the molecule was called inactive.

For the molecule `CCN1C[C@@H]2[C@@H]3C(=O)N(Cc4ccccc4)C(=O)[C@@H]3[C@](C)(C1=O)N2C(=O)c1ccc(C(C)(C)C)cc1`, the GFP+ MAC1+ double positive was determined as 1.2% and the outcome was inactive.

For `CC1=C(C(=O)N2CCOCC2)CC(CC(=O)NCc2cccs2)C(=O)N1CCCN1CCCC1=O` (configuration not stated), the GFP+ MAC1+ double positive is 1.4% and the molecule was classed as inactive.

As for `CCCCOCCCNC(=O)C[C@@H]1C[C@@]2(C(=O)OC)CCCCC=C2N(CCC2=CCCCC2)C1=O`, the GFP+ MAC1+ double positive was determined as 1.3% and the molecule was classed as inactive.

As to `FC(F)(F)Oc1ccccc1C(c1nnnn1C1CCCCC1)N1CCN(C/C=C/c2ccccc2)CC1` (configuration not stated), the GFP+ MAC1+ double positive was determined as 1.6% and the molecule was called inactive.

With `CC1(C(=O)O)CCCN(C(=O)/C=C/c2ccccc2)C1` (configuration not stated), the GFP+ MAC1+ double positive came to 2.1% and the result was inactive.

As to `c1ccc(COc2nsnc2N2CCOCC2)cc1`, the GFP+ MAC1+ double positive worked out at 2.7% and the outcome was inactive.

Take `CCCc1cc(-c2n[nH]c(=S)n2Cc2ccccc2)cs1`: the GFP+ MAC1+ double positive worked out at 5.8% and the outcome was inactive.

`CC(=O)C1=CCC(c2ccccc2)N(S(=O)(=O)c2ccc(C)cc2)C1` (configuration not stated): the GFP+ MAC1+ double positive came to 1.6% and the result was inactive.

With `N#CCCN(C(=O)COC(=O)c1ccc(S(=O)(=O)N2CCCCCC2)cc1)c1ccccc1`, the GFP+ MAC1+ double positive turned out to be 0.7% and the molecule was classed as inactive.

For `COc1ccc2nc(-c3ccccn3)ccc2c1`, the GFP+ MAC1+ double positive was 0.3% and the result was inactive.

As to `Cc1ccc(S(=O)(=O)C(C#N)c2nc3ccccc3nc2N2CCCC2)cc1C` (configuration not stated), the GFP+ MAC1+ double positive came to 1.7% and the normalized GFP-positive differentiation is 59% (active).

In the case of `NNC(=O)c1oc2nc(-c3ccccc3)cc(-c3ccco3)c2c1N`, the GFP+ MAC1+ double positive was determined as 1% and the normalized GFP-positive differentiation is 38.1% (active).

For `O=C(NC1CCCC1)C1c2ccccc2OCC(=O)N1CC(F)(F)F` (configuration not stated), the GFP+ MAC1+ double positive was found to be 0.5% and the outcome was inactive.

For the molecule `O=C(CSc1cccc[n+]1[O-])c1ccc(Cl)cc1`, the GFP+ MAC1+ double positive is 0.4% and the call was inactive.

These data come from PubChem BioAssay AID624256 (NMMLSC, 2012).
